Molecules are shown by their SMILES. Out of some 2,100 compounds screened, about 1,100 (52%) were called active. Inconclusive results (about 29%) are left out. The set was probably picked from earlier hits. This is one part of the list. Values without a mark were called inactive. Calls come from the whole dose curve; as a rule, active = well fitted inhibition curve with a large enough effect; inconclusive = small, poorly fitted or top-dose-only effect; inactive = no such curve, though single readings can be large or run the other way.
% is set by controls: 0 for no effect and ±100 for the full control effect; potency is the fitted concentration of half-maximal effect.

In this experiment the target is DNA dC->dU-editing enzyme APOBEC-3F (Homo sapiens) (UniProt Q8IUX4). Kind of experiment: qHTS for inhibitors of Vif-A3F interactions: Cherry picks counterscreen. Note: nearly all actives have a fitted effect of over 65% in size. As to conditions: HeLa A3F-eYFP/Vif cells, eYFP fluorescence, 24 h; series mostly up to 46.1 µM; activity, negative = inhibitor: at the top concentration. An excerpt: The recent discovery and characterization of host restriction factors, which provide a potent defense to invading retroviruses, has provided new targets for antiviral drug development. APOBEC3G (A3G) and APOBEC3F (A3F) are potent cytidine deaminases that block HIV-1 replication; HIV-1 expresses the Vif protein, which counteracts A3G and A3F by binding to them and inducing their proteasomal degradation. The Vif-A3G and Vif-A3F interactions provide two potential targets for development of small molecules which can interfere with the ability of Vif to degrade A3G or A3F. […] To identify inhibitors that can interfere with Vif mediated degradation of A3G and A3F, we have developed Hela cell lines that stably express A3G or A3F tagged with eYFP at the C-terminal end (A3G-eYFP or A3F-eYFP, respectively) and Vif. In the absence of an inhibitor, Vif induces degradation of A3G-eYFP and A3F-eYFP, and the cells are not fluorescent. In the presence of an inhibitor, it is expected that Vif will be unable to degrade A3G-eYFP and/or A3F-eYFP, resulting in an increase in yellow fluorescence. In this counterscreen assay, Vif A3F was screened against the cherry picks ordered from the MLSMR. NIH Chemical Genomics Center [NCGC] NIH Molecular Libraries Probe Centers Network [MLPCN] MLPCN Grant: MH093245 Assay Submitter (PI): Vinay Pathak, National Cancer Institute
DNA dC->dU-editing enzyme APOBEC-3F (Homo sapiens), sequence (Q8IUX4 whole entry, looked up): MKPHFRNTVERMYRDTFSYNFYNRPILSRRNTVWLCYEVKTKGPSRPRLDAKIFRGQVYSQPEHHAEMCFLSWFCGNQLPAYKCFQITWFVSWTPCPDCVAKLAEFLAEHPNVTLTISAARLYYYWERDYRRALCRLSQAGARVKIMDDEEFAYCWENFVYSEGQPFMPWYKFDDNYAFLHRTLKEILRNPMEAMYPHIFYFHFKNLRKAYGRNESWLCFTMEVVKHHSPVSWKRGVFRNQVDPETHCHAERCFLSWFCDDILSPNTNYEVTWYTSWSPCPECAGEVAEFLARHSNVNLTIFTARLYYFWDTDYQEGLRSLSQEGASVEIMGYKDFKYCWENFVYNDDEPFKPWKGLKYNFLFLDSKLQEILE
A3F-Vif cells were harvested from T225 flask and resuspended in phenol free OPTI-MEM medium with 5% FBS. Then 5 uL of 140,000 cells/mL resuspended cells was dispensed into each well of low base Aurora COC 1,536-well plates (black walled, clear bottom) using a Multidrop Combi dispenser. After overnight culture at 37 deg C with 5% CO2, a total of 23 nL of compounds at 5 selected concentrations from the NPC or positive control (2 mM stock of MG132) in DMSO was transferred to each well of the assay plate using a pintool (Kalypsys, San Diego, CA), and the plates were further incubated at 37 deg C with 5% CO2 for 24 hours. After that, the plates were measured on Acumen Explorer (TTP Lab Tech). The fluorescence was detected by 488 nm/Ex and […].
Background: Quantitative high-throughput screening tests each substance at several concentrations.
`CCCSc1ncc(Cl)c(C(=O)Nc2sc3c(c2C(N)=O)CCCC3)n1`: the Potency is 18.4 µM (active).

In the case of `O=C1/C(=C\c2ccc(O)cc2)SC(=S)N1Cc1ccccc1`, the “activity, negative = inhibitor” value was 27.8%.

With `CCN1/C(=C/C=C2/SC(=Nc3cccc4ncccc34)N(C)C2=O)Sc2ccccc21`, the Potency was 2.31 µM (active).

Turning to `COc1ccc(C(=O)Nc2cc(C(C)=O)c(/C=C/N(C)C)oc2=O)cc1`, the Potency was 12.5 µM (active).

Take `CCc1ccc(C(=O)NC(=S)Nc2ccc(N3CCOCC3)cc2)cc1`: the “activity, negative = inhibitor” value is 3.84%.

For the compound `CN(C)c1ccc(/C=C/c2ccnc3ccccc23)cc1`, the Potency is 18.4 µM (active).

In the case of `N=c1n(CC(=O)c2ccc([N+](=O)[O-])cc2)c2ccccc2n1Cc1ccccc1`, the Potency is 20.6 µM (active).

Turning to `COc1ccc(OC)c(NC(=O)c2cc(-c3cc(C)cc(C)c3O)n[nH]2)c1`, the “activity, negative = inhibitor” value was -0.959%.

As for `Cn1ccnc1Sc1nc2ccccc2nc1NS(=O)(=O)c1ccccc1`, the Potency is 16.4 µM (active).

For `OCC[n+]1ccc(/C=C/c2c[nH]c3ccccc23)cc1`, the Potency is 5.8 µM (active).

On to `CCCNC(=O)c1ccccc1NC(=O)c1ccc2c(c1)NC(=O)C(C)S2` (centres undefined), for which the Potency was 6.27 µM (active).

With `Cc1cc(C)c[n+](-c2nc3ccccc3nc2[N-]S(=O)(=O)c2ccc(Br)s2)c1`, the Potency was 9.2 µM (active).

Turning to `O=c1[nH]c(NCc2ccco2)nnc1Cc1ccccc1Cl`, the Potency is 12.5 µM (active).

With `CC(C)C1C(=O)N(Cc2cn(CCC3OCCCO3)nn2)CCS(=O)(=O)N1Cc1ccc(-c2cccc(CO)c2)cc1` (centres undefined), the “activity, negative = inhibitor” value is -8.31% [at 36.9 µM].

On to `Cc1cccc2[nH]cc(/C=C3/C=Nc4ccccc43)c12`, for which the Potency is 20.6 µM (active).

Take `Cc1noc(C)c1COc1ccc(C(=O)NNC(=O)c2ccccc2)cc1`: the Potency is 4.98 µM (active).

In the case of `COc1ccc(-c2nc3c4ccccc4ccn3c2Cc2ccsc2)cc1OC`, the “activity, negative = inhibitor” value is -14.4% [at 36.9 µM].

For `CCOC(=O)c1cc2n(c1N)-c1ccccc1C2=O`, the Potency is 18.4 µM (active).

`CN1/C(=C\C=C2/SC(=S)NC2=O)C(C)(C)c2ccccc21`: the Potency is 3.96 µM (active).

On to `CC(NC(=S)Nc1cccc(C(F)(F)F)c1)C(C)(C)C` (centres undefined), for which the “activity, negative = inhibitor” value is -9.15%.

Turning to `CC(C)NC(=S)N/N=C/c1sc(N2CCCCC2)nc1-c1cccs1`, the “activity, negative = inhibitor” value was -29.2%.

Regarding `O=C(NC(=S)Nc1ccc(-c2ccccc2)cc1)c1ccccc1`, the “activity, negative = inhibitor” value was 10.7%.

Turning to `COc1cc(-c2noc(C)c2/C=C/c2cccc([N+](=O)[O-])c2)cc(OC)c1OC`, the Potency is 1.58 µM (active).

`COc1cc(N2CCCC2)c(OC)cc1/C=C(/C#N)c1ccc(F)cc1`: the Potency was 9.2 µM (active).

Take `N#CC1=C(N)C(C#N)(C#N)[C@H](c2ccoc2)[C@H]2CN(Cc3ccccc3)CC=C12`: the Potency was 4.98 µM (active).

In the case of `CN(C)CCCN(C(=O)/C=C/c1cccs1)c1nc2ccc(F)cc2s1`, the “activity, negative = inhibitor” value is -13.7%.

Consider `CC(=O)N1CCc2c(sc(NC(=O)CSc3ccccc3)c2-c2nc3ccccc3s2)C1`, for which the Potency was 16.4 µM (active).

Take `Cc1cc2oc3ccc(NCCCn4ccnc4)cc3c(=O)c2cc1C`: the “activity, negative = inhibitor” value is -778% [at 46.1 µM, above what the read-out allows, likely interference].

Take `COc1ccc(NC(=O)C2Cc3c(-c4cccc(C(C)=O)c4)ccnc3O2)cn1` (centres undefined): the Potency is 3.14 µM (active).

On to `CCC[N+](C)(C)c1ccc(/C=C/c2ccncc2)cc1`, for which the Potency is 18.4 µM (active).

As for `COc1ccccc1CCC(=O)Nc1ccc2c(c1)c(=O)n(C)n2-c1cccs1`, the Potency is 3.14 µM (active).

As to `CC(=O)c1cc(NC(=O)c2ccc(Cl)cc2)c(=O)oc1/C=C/N(C)C`, the Potency is 6.27 µM (active).

As for `N#C/C(=C\c1ccc(-c2ccc(F)cc2F)o1)c1nc2ccccc2[nH]1`, the Potency was 20.6 µM (active).

Regarding `CCc1ccc(CNC(=O)Cc2ccc(NC(=O)C3=C(C)OCCS3)cc2)cc1`, the Potency was 1.12 µM (active).

As to `Cc1cc(/C=C2\SC(=S)N(C)C2=O)c(C)n1-c1ccccc1O`, the Potency was 18.4 µM (active).

In the case of `O=C(c1ccccc1)C1C(=O)c2ccccc2C1=O`, the “activity, negative = inhibitor” value is 11.3%.

Consider `N#CC1=C(N)Oc2cc(N)ccc2C1c1cccc(Br)c1` (centres undefined), for which the Potency was 1.98 µM (active).

For the compound `CSc1nc(N)c(C#N)c(-c2ccccc2Cl)c1C#N`, the “activity, negative = inhibitor” value is -26.6% [at 36.9 µM].

For the compound `O=C(/C=C/c1ccc(Cl)cc1)c1ccc([N+](=O)[O-])o1`, the Potency is 9.94 µM (active).

Take `O=C(NC1CC1)c1cccc2c1C(=O)c1ccc(N3CCC(Cc4ccccc4)CC3)cc1S2(=O)=O`: the Potency was 18.4 µM (active).

Turning to `N=C1S/C(=C\c2ccc(-c3cccc(Cl)c3)o2)C(=O)N1c1nccs1`, the Potency was 18.4 µM (active).

Regarding `Cc1ccc(NC(=O)CSc2n[nH]c(-c3ccccn3)n2)cc1`, the “activity, negative = inhibitor” value is -13.6%.

With `CCCOc1ccc(C(=O)Nc2cccc(NC(=O)c3ccc(Cl)cc3Cl)c2)cc1`, the Potency was 20.6 µM (active).

Turning to `COc1cc2c(cc1OC)CN(C(=O)/C=C/c1cccs1)CC2`, the Potency was 2.8 µM (active).

Regarding `CN1C2CCC1/C(=C\c1ccccc1)C(=O)/C2=C\c1ccccc1`, the Potency was 15.8 µM (active).

Consider `Cc1ccc(NC(=O)c2ccc(NCC3CCCO3)c([N+](=O)[O-])c2)cc1Cl` (centres undefined), for which the Potency is 20.6 µM (active).

Turning to `COc1ccccc1N=C1NC(=O)/C(=C/c2ccc(N(C)C)cc2)S1`, the Potency is 6.51 µM (active).

As to `CCOC(=O)C(=Cc1ccc(-n2ccnc2)cc1)C(=O)OCC`, the Potency is 12.5 µM (active).

In the case of `CCOc1ccc(C2CC(c3c(O)c4ccccc4oc3=O)=NN2c2ccccc2)cc1OC` (centres undefined), the Potency is 14.6 µM (active).

For the origin of these results see PubChem BioAssay AID651815 (National Center for Advancing Translational Sciences (NCATS), 2012).
